The results in this text go back to PubChem BioAssay AID504660 (National Center for Advancing Translational Sciences (NCATS), 2011).

Values joined by “and” are separate entries in the source; they are usually repeats but may differ in a detail not shown here. Equal entries are not always repeated. About 3,700 (1%) of roughly 360,000 compounds were called active. The entries come from a sample that favours actives as a whole. Values without a mark were called inactive. Cut-off read from the data, not from the text of the source: active = activation above about 30%; inactive = the rest.

In this test the target is D(1A) dopamine receptor (Homo sapiens) (UniProt P21728). The test is described as follows: Allosteric Agonists of the Human D1 Dopamine Receptor: qHTS. Note: 0% is about no effect. Conditions: HEK293 T-REx D1 cells, calcium flux, agonist mode; at 2 µM; active compounds read high. A digest of the protocol: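 Agonism was scored from calcium flux recorded over 180 s (1 read/s) after pintool compound addition, following a 10-cycle baseline. Cells were inducible force-coupled HEK293 TREx D1, plated overnight at 30 C and loaded with no-wash calcium dye.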
Chain of D(1A) dopamine receptor (Homo sapiens) (P21728 whole entry, looked up): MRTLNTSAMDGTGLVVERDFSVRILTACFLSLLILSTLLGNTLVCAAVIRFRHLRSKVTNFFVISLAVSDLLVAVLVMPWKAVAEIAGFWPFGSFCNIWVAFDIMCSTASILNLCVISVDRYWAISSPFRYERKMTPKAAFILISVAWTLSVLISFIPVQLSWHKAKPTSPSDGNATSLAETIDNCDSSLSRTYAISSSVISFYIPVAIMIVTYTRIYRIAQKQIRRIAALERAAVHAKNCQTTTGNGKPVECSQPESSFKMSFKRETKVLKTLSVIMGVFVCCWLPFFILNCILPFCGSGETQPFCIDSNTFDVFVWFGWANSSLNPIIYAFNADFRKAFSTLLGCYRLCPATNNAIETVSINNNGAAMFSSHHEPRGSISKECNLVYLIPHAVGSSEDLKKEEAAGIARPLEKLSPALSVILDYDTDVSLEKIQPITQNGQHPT
For orientation: qHTS replaces the single test concentration by a dilution series.
Consider `Cc1c2cnn(-c3ccccc3)c(=O)c2c(C)n1CCCC(=O)N1CCN(C)CC1`, for which the activation is 0.261%.
The value for `COc1cccc(CNCc2c(C(=O)O)n(Cc3ccc(C)cc3)c3cc(C)ccc23)c1OC` was 0.928%; that for `C=CCC(NC(=O)Cc1ccccc1)C(=O)NCCC` (centres undefined) was -1.62%.
Turning to `CCOc1cc(/C=C(\C#N)C(=O)Nc2ccccc2C)ccc1OCc1cc(=O)n2nc(CC)sc2n1`, the activation is 5.19%.
On to `Cc1ccccc1OCCC(=O)OCC(=O)NC(C)c1ccccc1` (centres undefined), for which the activation is 1.35%.
The value for `O=C1/C(=C/c2coc3ccc(O)cc3c2=O)SC(=S)N1c1ccccc1` was 5.55%.
As to `Cc1ccc(C2(C)NC(=O)N(CC(=O)Nc3ccccc3C(=O)N3CCCCC3)C2=O)cc1` (centres undefined), the activation is 10.7%.
As to `Cc1ccc(S(=O)(=O)N2CCC(C(=O)Nc3cc(C)ccc3C)CC2)cc1`, the activation is 1.28%.
With `COC(=O)c1c(NC(C)=O)sc(C(=O)Nc2ccccc2OC)c1C`, the activation was 2.77%.
The value for `CC(=O)c1cc(NC(=O)c2ccccc2)c(=O)oc1/C=C/N(C)C` was 30.3% (active).
Take `O=C(O)CCC(=O)Nc1ccc(N2CCOCC2)cc1`: the activation is 4.21%.
In the case of `COc1ccccc1CNC(=O)c1ccc(CS(=O)(=O)c2ccccc2)o1`, the activation was 30.2% (active).
The value for `CCOc1ccc(Nc2oc(/C=C/c3ccc(F)cc3)nc2C#N)cc1` was -0.316%; that for `COc1cccc(C(=O)NC2(C(F)(F)F)C(=O)Nc3c2c(=O)[nH]c(=O)n3-c2ccc(C)cc2)c1` (centres undefined) was -0.234%; that for `O=S(=O)(NCCc1nnc2ccc(SCc3ccc(Cl)cc3Cl)nn12)c1ccccc1` was 1.47%.
In the case of `CCCn1c(=N)n(CC(O)COc2ccccc2OC)c2ccccc21` (centres undefined) it was -0.594%; in that of `CC(C)(C)CC(C)(C)NCC(O)COCCOc1ccc(Br)cc1` (centres undefined), 171% (active); in that of `O=C(Nc1ccc(O)c(-c2nc3ccccc3o2)c1)c1ccc(-c2cccc(Cl)c2)o1`, 0.486%.
Take `CC1(c2ccc(Cl)cc2)NC(=O)N(CC(=O)c2ccc3c(c2)OCO3)C1=O` (centres undefined): the activation is 53.1% (active).
In the case of `CCCCCOC(=O)c1ccc(N2C(=O)C3C4C=CC(C4)C3C2=O)cc1` (centres undefined) it was 19.5%; in that of `COc1cccc(-n2ccn(CC(=O)NCc3ccc(C)cc3)c(=O)c2=O)c1`, 14.3%.
For the compound `Cc1cc(C)c2sc(NC(=O)c3ccc(S(=O)(=O)N4CCCC4)cc3)nc2c1`, the activation is -0.497%.
The value for `Cc1noc(C)c1-c1ccc2ncnc(NCc3ccc(F)c(F)c3)c2c1` was 131% (active); that for `CCCN(CCC)S(=O)(=O)c1ccc(C(=O)NNC(=O)c2cc(OC)c(OC)c(OC)c2)cc1` was 6.23%.
In the case of `Cc1ccc(C(=O)OCC(=O)Nc2ccc(Cl)cn2)cc1S(=O)(=O)N1CCOCC1` it was 5.99%.
`CCCCOC(=O)/C(C#N)=C/c1ccc(-c2cccc(C(F)(F)F)c2)o1`: the activation was 6.87%.
Regarding `CCc1ccccc1NC(=O)c1sc2nc3c(cc2c1N)CN(Cc1ccccc1)CC3`, the activation is 0.298%.
In the case of `Cc1ccc(Cl)cc1NC(=O)CCC(=O)N1CC(C)Sc2ccccc21` (centres undefined) it was 0.39%.
`COc1cc(CN(C(=O)c2ccccc2Br)c2ccccn2)cc(OC)c1OC`: the activation is -2.08%.
The value for `Cc1ccc(Cn2ncc3c4sc(C)cc4n(C)c3c2=O)c(C)c1` was 3.45%; that for `Cc1ccc2[nH]c(=O)c(-c3nc4c(C)cccn4c3NCc3ccco3)cc2c1` was 1.97%.
Take `CCCS(=O)(=O)c1ncc(Cl)c(C(=O)Nc2scc(-c3ccccc3)c2C(=O)OCC)n1`: the activation is 5.24%.
The value for `COCCCNC(=O)c1ccc(NC(=O)c2nsc3ccccc23)cc1` was -0.261%; that for `O=C(Nc1ccccc1)N1CCC(C(=O)N2CCN(Cc3ccccc3)CC2)CC1` was 0.0463%.
In the case of `c1cnc(NC2C3CC4CC(C3)CC2C4)nc1` (centres undefined) it was 7%; in that of `COc1ccc(-c2cc(-c3ccc(F)cc3)nc3c2COc2ccccc2-3)cc1`, -0.494%.
As for `CCOc1ccc(S(=O)(=O)Nc2ccc3oc4c(c3c2)CC(C)CC4)cc1` (centres undefined), the activation was 8.18%.
In the case of `Cc1ccc2[nH]c3c(c2c1)CN(C(=O)CN1CCN(c2ccccc2)CC1)CC3`, the activation is 0.149%.
In the case of `Cc1ccc(NC(=O)CN2C(=O)NC(C)(c3ccc(Cl)cc3)C2=O)c(Br)c1` (centres undefined), the activation was 37.2% (active).
For `CCN(Cc1ccccc1)Cc1c(O)ccc2c(=O)c(-c3ccc(Cl)cc3Cl)coc12`, the activation was -1.31%.
In the case of `COc1ccc(C(=O)C2CCCN(C(=O)c3cnsn3)C2)c(C)c1` (centres undefined) it was 2.63%.
In the case of `O=S(=O)(c1ccc(OCC(O)CN2CCN(c3ccccc3Cl)CC2)cc1)N1CCOCC1` (centres undefined) it was 105% (active); in that of `NC(=O)C1=C[C@@H](c2csc3ccccc23)C[C@@H](OCc2ccc(CO)cc2)O1`, 11.8%.
For `CCOc1ccc(CNCCSc2nnnn2C)cc1`, the activation is -0.463%.
As for `Cc1c(CCO)sc[n+]1CC(=O)OC12CC3CC(CC(C3)C1)C2`, the activation was 2.73%.
In the case of `N#CC1(NC(=O)COC(=O)CCN=C2NS(=O)(=O)c3ccccc32)CCCCC1` it was 4.55%; in that of `COc1ccc(OCCCn2cccc2/C=C2/C(=N)N3OC(C)=CC3=NC2=O)cc1`, 1.18%; in that of `N#CN1CCC(NS(=O)(=O)c2cccc(F)c2)C1` (centres undefined), 0.986%.
With `Cc1cc(C)c2nc3nc(C)cc(C)c3c(N)c2c1`, the activation is 31% (active).
The value for `CCCn1c2ccccc2c2cnn(CC(=O)NCCCN3CCCCC3CC)c(=O)c21` (centres undefined) was 2.1% and -0.646%; that for `CCCCN(CC)C(=O)c1ccc2c(c1)OCO2` was 4.54%; that for `CN(C)c1ccc(C(=O)NCC(=O)OC(C(=O)Nc2cc(C(F)(F)F)ccc2Cl)c2ccccc2)cc1` (centres undefined) was 1.69%.
As for `COc1ccc(CNC(=O)c2ccc(NC(=O)N3CC4CCCN4c4ccccc43)cc2)cc1` (centres undefined), the activation is 0.101%.
The value for `Cc1ccccc1CNC(=O)C(=O)NCC(c1cccs1)S(=O)(=O)c1cccs1` (centres undefined) was 25.2%.
In the case of `Nc1c(C(=O)c2cccs2)sc2nsc(SCCN3CCCCC3)c12` it was 257% (active); in that of `CCOC(=O)c1ccc(NC(=O)C2CCN(S(=O)(=O)c3ccc4c(c3)CCCC(=O)N4)CC2)cc1`, -0.195%; in that of `CNCC[C@H](Oc1ccc(C(F)(F)F)cc1)c1ccccc1`, 111% (active).
In the case of `Cc1ccc(C)c(N2C(=O)N(Cc3c(F)cccc3Cl)c3ccccc3S2(=O)=O)c1` it was 5.6%; in that of `O=C(NC1CC(=O)N(c2ccccc2)C1)c1ccco1` (centres undefined), 2.23%.
With `COc1cc(C(=O)NCC(c2ccc(Cl)cc2)N2CCOCC2)cc(OC)c1OC` (centres undefined), the activation is -0.448%.
In the case of `Cc1cc(C)cc(OCC(=O)NCc2cc(C)nc3ccccc23)c1` it was -0.104%; in that of `Cc1cc(C)c(/C=C2\C(=O)Nc3ccccc32)[nH]1`, 92.6% (active); in that of `Cc1ccc(C(=O)CC2(O)C(=O)N(CCc3ccccc3)c3ccc(Br)cc32)cc1` (centres undefined), 9.1%.
In the case of `CCOc1ccc(-c2nonc2NC(=O)c2oc3ccc(CC)cc3c2C)cc1` it was 5.77%; in that of `CN(Cc1ccccc1)CC(O)COc1ccc(CNCc2cc3ccccc3s2)cc1` (centres undefined), 36.8% (active).
For `CCCCC(=O)OC1=CN(Cc2ccccc2)S(=O)(=O)c2ccccc21`, the activation was 43.4% (active).
Take `CCOC(=O)CNC(=O)c1cc2c(=O)n3cccc(C)c3nc2s1`: the activation is -0.0788%.
In the case of `Cn1c(=O)c(=O)n(C)c2cc(NC(=O)c3ccccc3Br)ccc21` it was 0.667%; in that of `O=C(Nc1nccs1)C1CCCN1S(=O)(=O)c1cccc2cccnc12` (centres undefined), 0.517%; in that of `CC(C)NC(=O)c1nn(-c2ccccc2F)nc1CO`, 1.01%.
Consider `COc1ccc(CN2CCN(Cc3ccc(OC)c(OC)c3OC)CC2)cc1`, for which the activation is 1.73%.
The value for `CCCn1c2ccccc2c2cnn(CC(=O)NCCCOC(C)C)c(=O)c21` was -0.0904%.
In the case of `Cc1nnc(NC(=O)CSc2nc3c([nH]c4ccccc43)c(=O)n2-c2cccc(Cl)c2)s1` it was -0.131%.
The value for `C=CCOc1ccc(/C=C/C(=O)OCC(=O)NC(C)c2ccc(F)cc2)cc1` (centres undefined) was 7.04%; that for `Cc1ccc(NC(=O)C2CCCN2S(=O)(=O)c2cccc3cccnc23)c(C)c1` (centres undefined) was -0.331% and 2.62%; that for `COC(=O)c1cccc(NC(=O)CSc2nc(C)cc(=O)[nH]2)c1` was 1.14%.
Take `N#Cc1c(-c2ccccc2)nc(SCc2cccc(C(F)(F)F)c2)[nH]c1=O`: the activation is 42.4% (active).
In the case of `COc1ccc(C(=O)C2CCCN(Cc3cccn3-c3ccccn3)C2)c(C)c1` (centres undefined), the activation was 34% (active).
Regarding `C#CC(C)(CC)NC(=O)Cn1nnc(-c2ccc(OCc3c(F)cccc3Cl)cc2)n1` (centres undefined), the activation was 3.62%.
The value for `CCCc1nc2c(c(=O)c3ccccc3n2C)c(=O)n1C1CCCCCC1` was 190% (active); that for `CCOC(=O)C1CCN(S(=O)(=O)c2c(C)noc2C)CC1` was 0.879%.
As to `COc1ccc(CCNc2nc(-c3ccc(Cl)cc3)cc(C(F)(F)F)n2)cc1OC`, the activation was 7.69%.
In the case of `CCCCCN(C(=O)NC(=O)Nc1ccccc1C)S(C)(=O)=O` it was 4.03%; in that of `COc1ccc(NC(=O)c2ccc3oc(=O)c(S(=O)(=O)c4ccc(F)cc4)cc3c2)c(OC)c1`, -0.0208%; in that of `Cc1c(C(=O)NCc2ccccc2Br)oc2ccc3c(c12)C(=O)CC(C)(C)O3`, 5.52%.
In the case of `Cc1ccccc1OCC(=O)Nc1c(C(=O)Nc2ccccc2F)oc2ccccc12` it was 20.7%; in that of `O=C(NC(=S)N1CCc2ccccc21)c1ccco1`, 1.7%; in that of `COc1cc(CNC2CCCCC2)c(Br)cc1OC1CCCC1`, 10.2%.
The value for `Cc1cc(=O)n(CC(=O)Nc2cccc([N+](=O)[O-])c2)c(-n2nc(C)cc2C)n1` was -0.478%.
